About 83,000 compounds went through this panel and 20% of them were active in at least one assay; those are over-represented in the sample as a whole.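 Treatment: one concentration, 48 hours, 96-well format. Scoring: percent growth, with anything below 10 considered active.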 A number with no mark means an inactive call. Calls of active or inactive are those of the source.

For one assay, the system named is T-47D breast. Kind of assay: NCI-60 one-dose screen, 48 h (100 = growth as untreated, 0 = no growth, -100 = all killed). To be noted: 10 µM.
As for `CC(C)(C)c1ccc(S(=O)(=O)Oc2ccc(NC(=O)C3CCCCC3)cc2)cc1`, the growth is 0.897% (active).

For `OCCn1cccn1`, the growth is 102%.

Take `O=C(/C=C/C=C/c1c(C2CC2)nc2ccccc2c1-c1ccc(F)cc1)c1cccs1`: the growth was 4.82% (active).

Take `NS(=O)(=O)c1ccc(N2N=C(c3ccccc3)CCC2=O)cc1`: the growth is 102%.

In the case of `COc1cc(C2C(C#N)=C(N)Oc3cc(O)ccc32)cc(OC)c1OC` (stereo not given), the growth was 16%.

In the case of `CC(C)N(CCOc1ccc(-c2nc3sccn3c2-c2ccnc(S(C)(=O)=O)n2)cc1)C(C)C`, the growth is 105%.

For the compound `CCCCCCCCCCCCCCCCCC[n+]1ccc2c(C)c3c(c(C)c2c1)c1cc(O)ccc1n3CC`, the growth was 23.5%.

In the case of `CC(C)c1cc(N=O)cc(C(C)C)c1O`, the growth was 108%.

On to `NS(=O)(=O)Oc1ccc2c(ccn2C(=O)C23CC4CC(CC(C4)C2)C3)c1`, for which the growth was 112%.

In the case of `COc1cc(-c2nn(-c3cccc(NC(=O)NCCNC(=O)c4ccccc4)c3)cc2-c2ccncc2)ccc1Cl`, the growth was -7.51% (active).

As for `CCOC(=O)N/N=C/c1ccc(OC)c(OC)c1`, the growth is 105%.

As for `CC(C)Cc1ccc([C@H](C)C(=O)O)cc1`, the growth is 102%.

Take `CCc1ccc(C2=NN(c3ccc(S(C)(=O)=O)cc3)C(=O)CC2)cc1`: the growth was 41.4%.

Turning to `CN1CCc2c(sc3nc4n(-c5ccc(Cl)cc5)c(=O)[nH]n4c(=O)c23)C1`, the growth was 87.6%.

As to `CC(C)(C)OC(=O)N1CCc2c(sc3ncnc(N/N=C/c4cccc5ccccc45)c23)C1`, the growth is 12.6%.

With `COc1ccccc1-n1c(-c2csc(NC(C)=O)n2)n[nH]c1=S`, the growth was 104%.

On to `CCCCC1(O)CCCCC1`, for which the growth was 91.5%.

In the case of `CNS(=O)(=O)Oc1ccc(-c2sc3cc(OS(=O)(=O)NC)ccc3c2C(=O)c2ccc(OCCN3CCCCC3)cc2)cc1`, the growth is 60.8%.

As to `CCOC(=O)C1C(C(=O)OCC)C2C(=O)C3C(C(=O)OCC)C(C(=O)OCC)C3C(=O)C12` (stereo not given), the growth is 100%.

As to `C[C@]12CC[C@@H]3c4ccc(O)cc4CC[C@H]3[C@@H]1CC[C@@H]2NS(=O)(=O)c1ccc(C(F)(F)F)cc1`, the growth is 25%.

In the case of `COc1cc2cc(Oc3ccc(NC(=O)Nc4ccc(Cl)c(Cl)c4)cc3)c(C)nc2cc1OC`, the growth was 60.9%.

In the case of `Cc1c(C(N)=O)sc2c1c(=O)n(Cc1ccccc1)c1nnc(-c3ccc(Br)cc3)n21`, the growth was 20.9%.

As for `O=C(NCCCNS(=O)(=O)c1ccc(Cl)cc1)Nc1ccc(-n2cc(-c3ccncc3)c(-c3ccc(Cl)c(O)c3)n2)cc1`, the growth was 22.2%.

Take `CNC(=O)c1cc(Oc2ccc3c(c2)sc2nc(-c4ccc(N)cc4)cn23)ccn1`: the growth was 36.1%.

Consider `O=C1CSC(=S)N1/N=C/c1ccc(Cl)s1`, for which the growth is 102%.

Turning to `COc1ccc(-c2cc(-c3ccc(Cl)cc3)nc(SCCCC(=O)NO)n2)cc1`, the growth is 8.24% (active).

As to `COc1ccc(-c2nn(-c3cccc(Cl)c3)cc2-c2cc(-c3ccccc3)nc(N)n2)cc1`, the growth is 46.5%.

Take `O=[N+]([O-])c1cccc(/C=N/NC(=S)NC23CC4CC(CC(C4)C2)C3)c1`: the growth is 88.7%.

As to `O=C1c2c(c3c4ccccc4n(CCCCCCN4CCOCC4)c3c3[nH]c4ccccc4c23)C(=O)N1O`, the growth was 79.9%.

Regarding `Nc1cc(-c2ccncc2)c[nH]c1=O`, the growth is 114%.

As to `COc1cc(-c2nn(-c3ccc(NC(=O)NCCCNC(=O)c4ccccc4)cc3)cc2-c2ccncc2)ccc1Cl`, the growth was 67.5%.

Take `C=CCn1c(SCC(=O)Nc2ccc(C(=O)/C=C/c3cc(OC)c(OC)c(OC)c3)cc2)nnc1-c1cc(-c2ccc(Cl)cc2)nc2ccccc12`: the growth was 78.4%.

Turning to `CCCCCOC(=O)Nc1nc(=O)n(C2O[C@H](C)[C@@H](O)[C@H]2O)cc1F` (stereo not given in full), the growth is 102%.

In the case of `COc1ccc2c(c1)OC(N)=C(C#N)C2c1cc(OC)c(OC)c(OC)c1` (stereo not given), the growth was 16.7%.

On to `CC(C)(C)OC(=O)N1CCc2c(sc3ncnc(N/N=C/c4ccccc4Br)c23)C1`, for which the growth is 41.5%.

For `Cc1cc(CCNC=O)c(C)c2c1sc1ccccc12`, the growth was 92.8%.

In the case of `Nc1ccn(Cc2nnc(CCC(=O)c3nc4ccccc4[nH]3)o2)c(=O)n1`, the growth is 71.6%.

With `CNC(=O)c1cc(Oc2ccc3c(c2)sc2nc(-c4ccc(NC(=O)Nc5ccc(Cl)c(C(F)(F)F)c5)cc4)cn23)ccn1`, the growth was 19.4%.

Take `COc1ccc(/C=C/C(=O)C(=O)/C=C/c2ccc(OC)c(OC)c2)cc1OC`: the growth was 35.8%.

For the compound `COc1ccc(C(c2ccc(OCCN(C)C)cc2)c2cc3ccccc3c3ccccc23)cc1` (stereo not given), the growth was 21.8%.

A further assay relates to BT-549 breast. The description is as above. To be noted: 10 µM.
As to `CC(C)(C)c1ccc(S(=O)(=O)Oc2ccc(NC(=O)C3CCCCC3)cc2)cc1`, the growth is 51.8%.

For the compound `OCCn1cccn1`, the growth is 110%.

With `O=C(/C=C/C=C/c1c(C2CC2)nc2ccccc2c1-c1ccc(F)cc1)c1cccs1`, the growth is 3.45% (active).

As to `NS(=O)(=O)c1ccc(N2N=C(c3ccccc3)CCC2=O)cc1`, the growth was 223%.

As for `COc1cc(C2C(C#N)=C(N)Oc3cc(O)ccc32)cc(OC)c1OC` (stereo not given), the growth is 58.5%.

In the case of `CC(C)N(CCOc1ccc(-c2nc3sccn3c2-c2ccnc(S(C)(=O)=O)n2)cc1)C(C)C`, the growth is 90.8%.

On to `CCCCCCCCCCCCCCCCCC[n+]1ccc2c(C)c3c(c(C)c2c1)c1cc(O)ccc1n3CC`, for which the growth is -11% (active).

Turning to `CC(C)c1cc(N=O)cc(C(C)C)c1O`, the growth is 111%.

Take `NS(=O)(=O)Oc1ccc2c(ccn2C(=O)C23CC4CC(CC(C4)C2)C3)c1`: the growth was 105%.

For the compound `COc1cc(-c2nn(-c3cccc(NC(=O)NCCNC(=O)c4ccccc4)c3)cc2-c2ccncc2)ccc1Cl`, the growth is -7.03% (active).

For `CCOC(=O)N/N=C/c1ccc(OC)c(OC)c1`, the growth was 106%.

With `CC(C)Cc1ccc([C@H](C)C(=O)O)cc1`, the growth was 107%.

As for `CCc1ccc(C2=NN(c3ccc(S(C)(=O)=O)cc3)C(=O)CC2)cc1`, the growth was 21.9%.

Turning to `CN1CCc2c(sc3nc4n(-c5ccc(Cl)cc5)c(=O)[nH]n4c(=O)c23)C1`, the growth is 94%.

With `CC(C)(C)OC(=O)N1CCc2c(sc3ncnc(N/N=C/c4cccc5ccccc45)c23)C1`, the growth is 58.7%.

Turning to `COc1ccccc1-n1c(-c2csc(NC(C)=O)n2)n[nH]c1=S`, the growth is 94.7%.

Regarding `CCCCC1(O)CCCCC1`, the growth is 95.5%.

In the case of `CNS(=O)(=O)Oc1ccc(-c2sc3cc(OS(=O)(=O)NC)ccc3c2C(=O)c2ccc(OCCN3CCCCC3)cc2)cc1`, the growth was 73.7%.

Regarding `CCOC(=O)C1C(C(=O)OCC)C2C(=O)C3C(C(=O)OCC)C(C(=O)OCC)C3C(=O)C12` (stereo not given), the growth is 109%.

Turning to `C[C@]12CC[C@@H]3c4ccc(O)cc4CC[C@H]3[C@@H]1CC[C@@H]2NS(=O)(=O)c1ccc(C(F)(F)F)cc1`, the growth was 59%.

As to `COc1cc2cc(Oc3ccc(NC(=O)Nc4ccc(Cl)c(Cl)c4)cc3)c(C)nc2cc1OC`, the growth was 28.1%.

Turning to `Cc1c(C(N)=O)sc2c1c(=O)n(Cc1ccccc1)c1nnc(-c3ccc(Br)cc3)n21`, the growth is 22.6%.

For `O=C(NCCCNS(=O)(=O)c1ccc(Cl)cc1)Nc1ccc(-n2cc(-c3ccncc3)c(-c3ccc(Cl)c(O)c3)n2)cc1`, the growth is 26.6%.

As for `CNC(=O)c1cc(Oc2ccc3c(c2)sc2nc(-c4ccc(N)cc4)cn23)ccn1`, the growth is 5.56% (active).

For the compound `O=C1CSC(=S)N1/N=C/c1ccc(Cl)s1`, the growth was 102%.

For `COc1ccc(-c2cc(-c3ccc(Cl)cc3)nc(SCCCC(=O)NO)n2)cc1`, the growth is 26.1%.

Regarding `COc1ccc(-c2nn(-c3cccc(Cl)c3)cc2-c2cc(-c3ccccc3)nc(N)n2)cc1`, the growth was 73%.

Consider `O=[N+]([O-])c1cccc(/C=N/NC(=S)NC23CC4CC(CC(C4)C2)C3)c1`, for which the growth is 100%.

As for `O=C1c2c(c3c4ccccc4n(CCCCCCN4CCOCC4)c3c3[nH]c4ccccc4c23)C(=O)N1O`, the growth is 91.9%.

With `Nc1cc(-c2ccncc2)c[nH]c1=O`, the growth is 93.5%.

Consider `COc1cc(-c2nn(-c3ccc(NC(=O)NCCCNC(=O)c4ccccc4)cc3)cc2-c2ccncc2)ccc1Cl`, for which the growth is 22.8%.

Regarding `C=CCn1c(SCC(=O)Nc2ccc(C(=O)/C=C/c3cc(OC)c(OC)c(OC)c3)cc2)nnc1-c1cc(-c2ccc(Cl)cc2)nc2ccccc12`, the growth was 75%.

As for `CCCCCOC(=O)Nc1nc(=O)n(C2O[C@H](C)[C@@H](O)[C@H]2O)cc1F` (stereo not given in full), the growth was 102%.

Turning to `COc1ccc2c(c1)OC(N)=C(C#N)C2c1cc(OC)c(OC)c(OC)c1` (stereo not given), the growth was 5.64% (active).

With `CC(C)(C)OC(=O)N1CCc2c(sc3ncnc(N/N=C/c4ccccc4Br)c23)C1`, the growth is 92.3%.

Regarding `Cc1cc(CCNC=O)c(C)c2c1sc1ccccc12`, the growth is 96.9%.

`Nc1ccn(Cc2nnc(CCC(=O)c3nc4ccccc4[nH]3)o2)c(=O)n1`: the growth is 74.5%.

Take `CNC(=O)c1cc(Oc2ccc3c(c2)sc2nc(-c4ccc(NC(=O)Nc5ccc(Cl)c(C(F)(F)F)c5)cc4)cn23)ccn1`: the growth is 75.7%.

As for `COc1ccc(/C=C/C(=O)C(=O)/C=C/c2ccc(OC)c(OC)c2)cc1OC`, the growth was 14.8%.

Consider `COc1ccc(C(c2ccc(OCCN(C)C)cc2)c2cc3ccccc3c3ccccc23)cc1` (stereo not given), for which the growth was 93%.

The record behind these values is PubChem BioAssay (NCI).
